In PubChem BioAssay AID1159580 (chemical genetic matrix, 2015):
Screen size: about 5,500 compounds; about 2,000 (36%) were called active. Not shown: some 18% with an inconclusive outcome. No stated cut-off is given here; in the data, active means normalized growth mostly below about 0.91 (no sharp cut-off); inconclusive means no clear call, values can overlap the other calls; inactive means mostly above about 0.92. The list shows a part of the results.

Assay: chemical genetic growth profiling, strain panel (AID 1159580);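 further: tested at 20 µM; growth read once vehicle control cultures reached saturation at 30 °C; 1 = growth at the plate median or of vehicle wells; lower values mean less growth of the strain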
Conditions: growth OD

Measured: normalized growth

Cc1cc2c3c(c1)c(O)cc(=O)n3CCC2
inactive: S. cerevisiae deletion strains, locus YAL013W, strain DEP1, active compounds read low 0.967 | S. cerevisiae deletion strains, locus YBR229C, strain ROT2, active compounds read low 0.989 | S. cerevisiae deletion strains, locus YDL101C, strain DUN1, active compounds read low 0.981 | S. cerevisiae deletion strains, locus YDL134C, strain PPH21, active compounds read low 0.968 | S. cerevisiae deletion strains, locus YDR150W, strain NUM1, active compounds read low 1 | S. cerevisiae deletion strains, locus YEL061C, strain CIN8, active compounds read low 1.01 | S. cerevisiae deletion strains, locus YGR078C, strain PAC10, active compounds read low 0.991 | S. cerevisiae deletion strains, locus YGR229C, strain SMI1, active compounds read low 0.974 | S. cerevisiae deletion strains, locus YHR087W, strain rtc3, active compounds read low 0.991 | S. cerevisiae deletion strains, locus YJL187C, strain SWE1, active compounds read low 0.984 | S. cerevisiae deletion strains, locus YJR043C, strain POL32, active compounds read low 0.984 | S. cerevisiae deletion strains, locus YJR075W, strain HOC1, active compounds read low 1 | S. cerevisiae deletion strains, locus YKL190W, strain CNB1, active compounds read low 0.988 | S. cerevisiae deletion strains, locus YLR058C, strain SHM2 (second series), active compounds read low 0.995 | S. cerevisiae deletion strains, locus YLR085C, strain ARP6, active compounds read low 0.968 | S. cerevisiae deletion strains, locus YML094W, strain GIM5, active compounds read low 1.02 | S. cerevisiae deletion strains, locus YMR219W, strain ESC1, active compounds read low 0.969 | S. cerevisiae deletion strains, locus YMR263W, strain SAP30, active compounds read low 0.968 | S. cerevisiae deletion strains, locus YNL128W, strain TEP1, active compounds read low 0.989 | S. cerevisiae deletion strains, locus YNL153C, strain GIM3, active compounds read low 0.971 | S. cerevisiae deletion strains, locus YNL298W, strain CLA4 (second series), active compounds read low 1.01 | S. cerevisiae deletion strains, locus YNL322C, strain KRE1, active compounds read low 0.993 | S. cerevisiae deletion strains, locus YNR030W, strain Alg12, active compounds read low 0.989 | S. cerevisiae deletion strains, locus YOL006C, strain TOP1, active compounds read low 1.03 | S. cerevisiae deletion strains, locus YPL055C, strain LGE1, active compounds read low 0.88 | S. cerevisiae deletion strains, locus YPL241C, strain CIN2, active compounds read low 0.96 | S. cerevisiae deletion strains, locus YPR135W, strain CTF4, active compounds read low 0.918 | S. cerevisiae strains, strain wild type, active compounds read low 0.967
active: S. cerevisiae deletion strains, locus YHR030C, strain SLT2, active compounds read low 0.518 | S. cerevisiae deletion strains, locus YLR039C, strain RIC1, active compounds read low 0.544 | S. cerevisiae deletion strains, locus YLR262C, strain YPT6, active compounds read low 0.549
